The experiment can be described thus: Acumen qHTS Assay for Inhibitors of the mTORC1 Signaling Pathway in MEF (Tsc2-/-, p53-/-) Cells: Hit Validation.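 For activity change, negative = inhibition: cells exposed to compound for 24 hours; plate controls were DMSO for no effect and 7.5 nM rapamycin control for full effect.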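 Note: phospho-rpS6 Ser235/236 immunofluorescence normalized to propidium iodide cell count; nearly all actives have a fitted effect of over 65% in size.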 The following applies: Acumen imaging; activity change, negative = inhibition: at 37.3 µM (top of the series). (qHTS replaces the single test concentration by a dilution series.)

Results filed as inconclusive are left out. Calls of active or inactive are those of the source. Calls come from the whole dose curve; as a rule, active = well fitted inhibition curve with a large enough effect; inconclusive = small, poorly fitted or top-dose-only effect; inactive = no such curve, though single readings can be large or run the other way.
Potency is the fitted concentration of half-maximal effect.

Take `COc1ccc(NC(=O)CCS(=O)(=O)c2nc(-c3cccs3)cc(C(F)(F)F)n2)cc1OC`: the activity change, negative = inhibition was -87.3%.
The same measure, in the same setting: then `COc1cc(C(=O)CC2(O)C(=O)N(Cc3ccccc3Cl)c3ccccc32)cc(OC)c1OC` (stereo not given), with -2.03%.
In the case of `CC(C)OCc1cc(CN2CCN(c3cccc(C(F)(F)F)c3)CC2)c(O)c2ncccc12`, the Potency was 11.7 µM (active).
In the case of `Cc1nc2nncn2c(NCc2ccc(F)cc2)c1C`, the activity change, negative = inhibition is -42.2%.
Same read-out and setting: the result for `CCOc1ccc(Nc2nc(N)c(C(=O)c3ccccc3Cl)s2)cc1` reads -95%.
`CCC(C)S(=O)(=O)c1oc(-c2cccs2)nc1S(=O)(=O)c1ccccc1` (stereo not given): the Potency was 0.927 µM (active).
For the compound `CCCCOc1ccccc1C1CC(=O)Nc2ccc3ccccc3c21` (stereo not given), the activity change, negative = inhibition is -10.2%.
In the case of `COc1ccc(-c2cc(C(F)(F)F)nc(S(=O)(=O)CCCC(=O)Nc3ccccc3C(F)(F)F)n2)cc1OC`, the Potency is 13.1 µM (active).
Turning to `CS(=O)c1ccc(-c2nc(-c3ccc(F)cc3)c(-c3ccncc3)[nH]2)cc1` (stereo not given), the activity change, negative = inhibition was -5.71%.
Still for that read-out and setting: the result for `CCOC(=O)C1CCN(C(=O)CSc2c3c(nc4ccc(Cl)cc24)CCCC3)CC1` reads -5.08%; that for `COc1ccc(C2=NS(=O)(=O)N(C)C(C(=O)Nc3ccc(OC(F)(F)F)cc3)=C2)cc1`, 2.76%.
For `CC(=O)Nc1cccc(NC(=O)C(=O)NCCc2sc(-c3ccccc3)nc2C)c1`, the Potency was 0.329 µM (active).
Consider `Nc1nnc(SCC(=O)Nc2cccc(F)c2)s1`, for which the activity change, negative = inhibition is 16.3%.
On the same count and under the same terms, the result for `COc1cccc(-n2c(-c3ccco3)nc3c(cnn3-c3ccc(C)cc3)c2=O)c1` reads 15.6%; that for `CCn1c(=O)sc2cc(NS(=O)(=O)c3ccc(F)c(C)c3)ccc21`, -28.9%; that for `Cc1ccccc1C(=O)N1CCN(CCc2ccccn2)CC1`, -26.5%.
Same read-out and setting: then `CCCCN(CC)CCNC(=O)C1CCN(c2nnc(C)c3c(C)n(-c4ccc(C)cc4)nc23)CC1`, with -14.5%.
Same read-out and setting: the result for `CCOc1ccc(NC(=O)CN2C(=O)C(c3ccc(Cl)cc3)=NC2(C)C)cc1` reads 17.5%.
As for `Cc1cc(C)cc(NC(=O)c2cnn(-c3ccc(C)c(C)c3)c2C2CCNCC2)c1`, the activity change, negative = inhibition was -31.5%.
The same measure, in the same setting: then `Cc1ccc(-c2nnc(Nc3cccc(Cl)c3)c3ccccc23)cc1S(=O)(=O)N1CCN(C)CC1`, with -42.6%.
